Records with an inconclusive call do not appear. A call without a number means that no potency is given here. Active and inactive are the calls of the source. The call rests on the fitted dose curve; in most records, active means well fitted cell-killing curve with a large enough effect; inconclusive means small, poorly fitted or top-dose-only effect; inactive means flat fitted curve, though single readings scatter.
Potency means the concentration at half of the fitted maximal effect.

The nature of the experiment: Quantitative highthroughput screen to assess conditional lethalithy of P12 Ichikawa cells grown in RPMI1640 with dialyzed fetal bovine serum (RPMI+ds) (AID 1963880). Further: nearly all actives have a fitted effect of over 35% in size. The note with it: ATP luminescence, 48 h; Potency: P12-Ichikawa viability; series mostly up to 45.8 µM. The source says:
Assay Provider: Jason Cantor Ph.D.
Department of Biochemistry
University of Wisconsin-Madison, Madison, WI, USA
Chemical screening studies have identified drug sensitivities across hundreds of cancer cell lines but most putative therapeutics fail to translate. Discovery and development of drug candidates in models that more accurately reflect nutrient levels in human blood is a major challenge. Here we performed high-throughput screens in conventional versus Human Plasma-Like Medium (HPLM) to identify compounds that were "missed" when screening using the artificial culture condition. Sets of conditional anticancer compounds spanned phases of clinical development and included non-oncology drugs were assessed. […] We also traced conditional phenotypes for several chemotherapeutics to availability of HPLM-specific metabolites and confirmed others for compounds whose reported targets are encoded by nonessential genes. Our findings establish generalizable strategies for exploiting conditional lethality in HPLM to reveal therapeutic candidates and mechanisms of action in cancer cells.
Described herein are the results of each viability screens against three cell lines: NOMO1 (an acute myeloid leukemia cell line); P12-Ichikawa (a T-cell acute lymphoblastic leukemia); and SEM (a B-cell ALL). Each assay was screened using 3 different cell culture media: homemade human plasma-Like medium with 10% dialyzed fetal bovine serum (HPLM+ds); RPMI1640 with 10% untreated FBS and 5mM glucose (RPMI+s); and RPMI1640 with 10% dialyzed fetal bovine serum and 5 mM glucose (RPMI+ds).
PROTOCOL TABLE (as described by Inglese J, Shamu CE and Guy RK. 2007)
SEQUENCE No. (e.g., 1, 2, 3, etc.); […] (e.g., Cells, Incubation, Reagent, etc.); VALUE and DESCRIPTION.
1; Cells; 5 uL; white, solid bottom 1536-well Greiner assay plate.
2; Compounds; 23 nL; Kalypsis pin tool (Wako USA) equipped with a 1536-well pin head to transfer to the assay plates.
3; Incubation; 48 hours; 37C incubation.
4; Reagent; 3 uL; CellTiter Glo (Promega).
5; Incubation; 5 min, room temperature
6; Detection; Luminescence, Viewlux PerkinElmer.
NOTES (numbers refer to Sequence numbers above)
1. Briefly, 5 ul of cell reagent was dispensed using a Multidrop Combi Dispenser. The NOMO1 and SEM cells were plated at 500 cells/well and the P12-Ichikawa line at 1000 cells/well.
2. After seeding the cells, 23 nL of MIPE 4.1 library compounds (in DMSO) were added to each plate using a Kalypsys 1536 Pintool dispenser. Bortezomib at final concentration of […] and DMSO were added to each plate as positive and negative controls respectively. For each screen, MIPE 4.1 compounds were added over an eleven-point concentration range […] in 3-fold dilutions.
3. Each plate was covered with a stainless steel gasketed lid to prevent evaporation and incubated for 48 hour at 37C, 95% relative humidity, and 5% CO2.
4-5. Three microliter CellTilter-GloTM luminescent substrate mix (Promega) reagent was added to the assay plate and incubated at room temperature for 5 min.
6. The luminescence signal was measured using a ViewLux (PerkinElmer) multiplate reader with a 2 second exposure time per plate. Data for each compound were normalized as percent viability such that measurements for DMSO and the empty well controls in each plate were defined as 100% and 0%, respectively.
Consider `C#CCN(C)[C@H](C)Cc1ccccc1`, for which the Potency entry is “inactive”.
The same measure for `NC1CC1c1ccccc1` (stereo not given): “inactive”.
The same measure for `Cn1cc(C2=C(c3cn(C4CCN(Cc5ccccn5)CC4)c4ccccc34)C(=O)NC2=O)c2ccccc21`: “inactive”; for `C[C@]12CC[C@H](O)CC1=CC[C@H]1[C@H]3CCC(=O)[C@@]3(C)CC[C@@H]12`: “inactive”.
Next, `O=c1[nH]c2ccccc2n1C1CCN(Cc2ccc(-c3[nH]c4cc5ncnc5cc4nc3-c3ccccc3)cc2)CC1`: “inactive”; `CN(C)[C@@H]1C(=O)C(C(N)=O)=C(O)[C@@]2(O)C(=O)C3=C(O)c4c(O)cccc4[C@@](C)(O)[C@H]3[C@H](O)[C@@H]12`: “inactive”.
Turning to `C[C@H]1CCCC=CC2C[C@H](O)C[C@@H]2[C@H](O)C=CC(=O)O1` (stereo not given in full), the Potency was 23.5 nM (active).
Next, `CC(=O)Nc1ccc(OC[C@](C)(O)C(=O)Nc2ccc([N+](=O)[O-])c(C(F)(F)F)c2)cc1`: “inactive”.
Next, `Cc1ncc(OC[C@@]2(c3cccc(F)c3)C[C@H]2C(=O)Nc2ccc(F)cn2)c(C)n1`: “inactive”.
`O=C(Oc1ccc([N+](=O)[O-])cc1)N1CCN(Cc2cccc(Oc3ccccc3)c2)CC1`: the Potency result was “inactive”.
As for `CCC1(c2ccc(N)cc2)CCC(=O)NC1=O` (stereo not given), the Potency entry was “inactive”.
As for `N[C@@H](Cc1ccc(N(CCCl)CCCl)cc1)C(=O)O`, the Potency is 5900 nM (active).
Next, `C[C@@H]1CC[C@H]2[C@@H](C)C(=O)O[C@@H]3O[C@@]4(C)CC[C@H]1[C@]32OO4`: “inactive”.
Next, `CC[C@@]1(O)C(=O)OCc2c1cc1n(c2=O)Cc2cc3ccccc3nc2-1`: 20.9 nM (active); `CCOC(=O)c1c(C(C#N)=CN)c2ccc(Cl)c(Cl)c2n1C`: “inactive”; `O=C1CC[C@@]2(O)[C@H]3Cc4ccc(O)c5c4[C@@]2(CCN3CC2CC2)[C@H]1O5`: “inactive”.
The same measure for `c1cc2c(cc1[C@H]1OC[C@H]3[C@H]1CO[C@H]3c1ccc3c(c1)OCO3)OCO2`: “inactive”; for `COc1cc2cc(c1Cl)N(C)C(=O)C[C@H](OC(=O)C(C)C)[C@]1(C)O[C@H]1[C@H](C)[C@@H]1C[C@@](O)(NC(=O)O1)[C@H](OC)C=CC=C(C)C2`: “inactive”.
On to `Clc1ccccc1C(c1ccccc1)(c1ccccc1)n1cccn1`, for which the Potency result is “inactive”.
The same measure for `CN1CCN(C(=O)O[C@H]2c3nccnc3C(=O)N2c2ccc(Cl)cn2)CC1`: “inactive”; for `CC1=C2C[C@@H]3[C@@H](CC=C4C[C@@H](O)CC[C@@]43C)[C@@H]2CC[C@]12O[C@H]1C[C@H](C)CN[C@H]1[C@H]2C`: “inactive”; for `O=C1C=CC[C@@H]2[C@H]3CCCN4CCC[C@@H](CN12)[C@@H]34`: “inactive”.
`CNC(=O)c1ccc(N2C(=S)N(c3ccc(C#N)c(C(F)(F)F)c3)C(=O)C23CCC3)cc1F`: the Potency entry is “inactive”.
Consider `CN1CCN(c2ccc([N+](=O)[O-])c3no[n+]([O-])c23)CC1`, for which the Potency result is “inactive”.
Next, `CC1=C(O)C(=O)C=C2C1=CC=C1[C@@]2(C)CC[C@@]2(C)[C@@H]3C[C@](C)(C(=O)O)CC[C@]3(C)CC[C@]12C`: 2640 nM (active); `CN(C)CCc1ccc(O)cc1`: “inactive”; `N=c1c2c(-c3ccccc3)c(-c3ccccc3)n(Cc3ccccc3)c2ncn1C1CCC(O)CC1` (stereo not given): 16600 nM (active).
Next, `CC[C@@H]1[C@@H](C)O[C@@](O)([C@@H](C)[C@H](O)[C@H](C)[C@H]2OC(=O)C=CC=C[C@@H](C)[C@@H]([C@@H](C)[C@@H](O)[C@H](C)[C@@]3(O)C[C@H](O[C@H]4C[C@H](O)[C@H](O)[C@H](C)O4)[C@H](CC)[C@@H](C)O3)OC(=O)C=CC=C[C@@H]2C)C[C@H]1O[C@H]1C[C@H](O)[C@H](O)[C@H](C)O1`: 3320 nM (active).
Next, `CC(=O)N(C)c1cccc(-c2ccnc3c(C(=O)c4cccs4)cnn23)c1`: “inactive”; `CC[C@@H](C(N)=O)N1CCCC1=O`: “inactive”.
Turning to `O=C(O)c1nn(Cc2ccc(Cl)cc2Cl)c2ccccc12`, the Potency result is “inactive”.
With `CC(C)[C@]12O[C@@H]1[C@@H]1O[C@]13[C@]1(O[C@H]1C[C@@H]1C4=C(CC[C@@]13C)C(=O)OC4)[C@H]2O`, the Potency is 1.2 nM (active).
The same measure for `CCCN1CCO[C@@H]2c3cc(O)ccc3OC[C@@H]21`: 26400 nM (active).
Consider `CC=C(C)C(=O)O[C@H]1C(C)=C2[C@@H]3OC(=O)[C@@](C)(O)[C@@]3(O)[C@@H](OC(=O)CCC)C[C@](C)(OC(C)=O)[C@@H]2[C@@H]1OC(=O)CCCCCCC`, for which the Potency is 132 nM (active).
The same measure for `CCOc1ccccc1-n1c(C(C)N2CCN(C(=O)COc3ccc(Cl)cc3)CC2)nc2ccccc2c1=O` (stereo not given): 1050 nM (active).
Next, `C[C@]12CC[C@@H]3[C@@H](CCC4=CC(=O)CC[C@@H]43)[C@@H]1CC[C@@H]2OC(=O)CCc1ccccc1`: “inactive”.
Next, `CC(=Cc1csc(C)n1)[C@@H]1C[C@H]2O[C@]2(C)CCC[C@H](C)[C@@H](O)[C@@H](C)C(=O)C(C)(C)[C@@H](O)CC(=O)O1`: “inactive”; `CC(C)N[C@@H]1CCn2c(=O)[nH]c3cccc(c32)[C@@H]1O`: “inactive”; `C[C@@]12OC(=O)[C@]1([C@@H](O)[C@@H]1C=CCCC1)NC(=O)[C@H]2CCCl`: 187 nM (active).
Consider `CC(C)N(CCNC(=O)CN1CCCC1=O)C(C)C`, for which the Potency result is “inactive”.

For the origin of these results see PubChem BioAssay (NCATS).
